High-throughput results deposited in PubChem by University of Kansas High Throughput Screening Laboratory.
Only some compounds are listed: those with a hit (about 3.6% of all), similar ones and a draw of the others.
mHTT-CaM PPI inh – disrupts binding of mutant huntingtin to calmodulin; P42858; AlphaScreen His-mHTT/GST-CaM binding, luminescence; inhibition, % at 15 µM; hit rate 3.6% among 190,000; AID 1671202;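 also: 0% = both proteins with DMSO and 100% = one protein alone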
Pf apPOL inh – Pf-apPOL DNA polymerase inhibition; Recombinant Pf-apPOL, molecular beacon fluorescence, 1.5 h; hit rate 0.25% among 210,000; inhibition, % at 10 µM
Active calls of the source: *; . = no result given; + = active, no number. Rule as the data show it: active = inhibition above about 50%; inactive = the rest.

SMILES	mHTT-CaM PPI inh	Pf apPOL inh
COc1ccccc1NC(=O)CN1C(=O)C2C3c4ccccc4C(c4ccccc43)C2C1=O (centres undefined)	-4	-4
COc1ccccc1C1(CNC(=O)c2cc(-c3ccccc3)on2)CCOCC1	1	0
CN1CCCc2cc(C(CNC(=O)C34CC5CC(CC(C5)C3)C4)N3CCCC3)ccc21 (centres undefined)	34	5
Cn1c(C(C#N)=C(O)c2ccc(S(=O)(=O)N3CCCC3)cc2)nc2ccccc21	-12	-3
Cc1nn(-c2ccccc2Cl)c(C(C)C)c1C(=O)NCC(C)C	-4	-11
O=C1S/C(=C\c2ccc(F)cc2)C(=O)N1CNc1ccc(Br)cc1	24	-4
C=CCc1ccccc1OCC(O)CN1CCN(c2ccccc2F)CC1 (centres undefined)	-11	-2
CC(=O)N1CCc2cc(N3CC(C(=O)NCc4cccnc4)CC3=O)ccc21 (centres undefined)	-10	-6
COc1cccc(C(=O)N2CCc3c(c(C(=O)NCc4ccccc4)nn3C)C2)c1	69*	-5
Cc1ccc(C2CCCN2C(=O)c2ccc3c(c2)OCO3)cc1 (centres undefined)	5	-2
N#Cc1ccc(-c2ccccc2)[nH]c1=O	4	-8
COc1cccc(-c2nc(C3CCN(C(=O)c4nccc5ccccc45)CC3)no2)c1	98*	-6
Cn1c(N2CCCC(C(=O)N3CCN(c4ccc(Cl)cc4)CC3)C2)cc(=O)n(C)c1=O (centres undefined)	30	8
CCN1CCC2(CC1)N=C(c1ccc3c(c1)OCO3)CC(c1cc(Cl)ccc1O)N2 (centres undefined)	17	0
O=C1NC(=Nc2ccccc2Cl)S/C1=C/c1ccc(F)cc1	76*	-4
COc1cccc(CNc2cccc(F)c2)c1	-34	-14
Cn1cccc1/C=N/Nc1ccc(F)cc1	+	.
Cc1cc(Nc2ccc(C(N)=O)cc2)nc(-n2nc(C)cc2C)n1	95*	4
CC(=O)N1CCc2cc(N3CC(C(=O)Nc4ccccc4C)CC3=O)ccc21 (centres undefined)	-2	-6
O=C1CC(c2ccccc2)Sc2ccccc2N1Cc1ccccc1 (centres undefined)	80*	-5
CC1CCCN(C(=O)c2cccnc2N2CCOCC2)C1 (centres undefined)	3	-5
COc1ccc(NC(=O)C2CC(=O)N(c3ccc(C)c(Cl)c3)C2)cc1 (centres undefined)	1	1
Cc1ccc(C2NC(=O)N(CC(=O)NCCC(C)C)C3=C2C(=O)OC3)cc1C (centres undefined)	-5	-2
Cc1cc(C)cc(NC(=O)Cn2nc(N3CCC(C)CC3)c3ccccc3c2=O)c1	-4	1
OCCN(Cc1ccccc1)Cc1c(F)cccc1F	-6	9
SMILES	mHTT-CaM PPI inh	Pf apPOL inh
CCOC(=O)Cc1ccc(NC(=O)N2CCCC2c2c(C)noc2C)cc1 (centres undefined)	-1	-1
COc1cc(-c2nc(-c3ccsc3)c(-c3ccccc3)[nH]2)cc(OC)c1O	87*	-7
O=C(c1cc2c(s1)CCC(C(=O)N1CCN(C3CCCC3)CC1)C2)N1CCCCC1 (centres undefined)	9	-5
COc1cccc(CN2CCc3c(cc(C(=O)Nc4ccccc4)n3C)C2)c1	59*	0
O=C(NC1CCCCC1)c1ccc2c3c(onc13)-c1ccccc1C2=O	42	2
NS(=O)(=O)c1ccc2c(c1)C1C=CCC1C(c1ccc(Br)cc1)N2 (centres undefined)	84*	3
CCCn1cc(SCC(=O)Nc2cc(C)ccc2C)c2ccccc21	-3	-1
c1ccc(CN2CCCC(c3nc(-c4cccnc4)n[nH]3)C2)nc1 (centres undefined)	99*	-23
O=C(Cc1nc(-c2ccccn2)n[nH]1)Nc1ccccc1F	94*	-6
CC1CCC2(CC1)OCC(C(=O)N1CCCN(C)CC1)N2C(=O)c1ccccc1F (centres undefined)	2	-2
Cc1ccc(CNS(=O)(=O)c2ccc3[nH]c4c(c3c2)CCCC4)o1	50*	-4
Cc1nnc(NC(=O)c2ccc(S(=O)(=O)N3CCCC(C)C3)cc2)o1 (centres undefined)	24	-4
COc1cccc(CNC(=O)C2=C(C)C(=O)OC23CCCCC3)c1	-11	8
CN(C)/C=C1\N=C(c2ccccc2)c2cc(Cl)ccc2N(C)C1=O	51*	3
CC(C)Oc1ccc(Br)cc1/C=C(\C#N)c1nn(CCO)c(N)c1C#N	54*	-4
O=[N+]([O-])c1cccc(CN2CCN(C/C=C/c3ccccc3)CC2)c1	51*	-12
Nc1nc(-c2ccc(-c3ccccc3)cc2)cs1	45	0
CC(C)NC(=O)C(=O)NC(C)c1ccccc1 (centres undefined)	0	-10
